The source made the active and inactive calls. Calls come from the whole dose curve.
Assay: qHTS Assay for Identification of Small Molecule Antagonists for NFkB Signaling Pathway. (AID 624479);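 note: pathway stimulated with TNF alpha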
Conditions: NFkB pathway reporter cell assay, antagonist mode; series mostly up to 38.3 µM; activity change, negative = inhibition: at the top concentration
% is set by controls: 0 for no effect and ±100 for the full control effect; potency is the fitted concentration of half-maximal effect.

| Compound | Potency | activity change, negative = inhibition |
| --- | --- | --- |
| Cc1nc(N)sc1-c1ccnc(Nc2ccc(N3CCOCC3)cc2)n1 | 2.66 µM (active) |  |
| COc1ccc(C2CC(c3ccccc3)=NN2c2ccc(S(N)(=O)=O)cc2)cc1 (stereo not drawn) |  | -20.9% (inactive) |
| Clc1ccc(-c2nc3sccn3c2C=NOCc2ccc(Cl)c(Cl)c2)cc1 |  | -20.3% (inactive) |
| O=C(Nc1ccccc1-c1cn2c(CN3CCNCC3)csc2n1)c1cnc2ccccc2n1 |  | -1.38% (inactive) |
| CS(=O)c1ccc(-c2nc(-c3ccc(F)cc3)c(-c3ccncc3)[nH]2)cc1 (stereo not drawn) |  | -17.6% (inactive) |
| CC(C)(C(=O)NCC(F)(F)C(F)(F)F)C(=O)N[C@@H]1C(=O)Nc2ccccc2-c2ccccc21 |  | -14.6% (inactive) |
| OC[C@H]1O[C@@H](n2cnc3c2NC=NC[C@@H]3O)C[C@H]1O |  | -10.2% (inactive) |
| COc1cc2ncnc(-n3nc(-c4ccccn4)nc3N)c2cc1OC | 1.88 µM (active) |  |
| CC(=O)Nc1ccc([C@H](C)C(=O)Nc2ncc(C(C)C)s2)cc1 | 0.335 µM (active) |  |
| COc1cc(N2CCC(N3CCN(C)CC3)CC2)ccc1Nc1ncc(Cl)c(Nc2ccccc2S(=O)(=O)C(C)C)n1 | 11.9 µM (active) |  |
| O=C(O)c1ccc(-c2cc3cccnc3c(-c3ccc4nonc4c3)n2)cc1 |  | -15.8% (inactive) |
| CC(C)C(=O)Nc1ncc(-c2cc(C(F)F)nn2-c2c(Cl)cccc2Cl)s1 | 18.8 µM (active) |  |
| O=C(N[C@@H](c1ccccc1)[C@@H]1CCCCN1)c1cccc(C(F)(F)F)c1Cl |  | -8.33% (inactive) |
| Cc1ccc(F)c(NC(=O)Nc2ccc(-c3cccc4[nH]nc(N)c34)cc2)c1 | 1.49 µM (active) |  |
| O=C(Nc1cc(Cl)cc2c1[nH]c1cnccc12)c1cccnc1 | 18.8 µM (active) |  |
| c1ccc2c(-c3cnn4cc(-c5ccc(N6CCNCC6)cc5)cnc34)ccnc2c1 | 18.8 µM (active) |  |
| CC(C)(C)COc1ccc(-n2cc(C(=O)O)cn2)cc1C#N |  | -10.8% (inactive) |
| CC(C)(C)C(=O)Oc1ccc2c(c1)nc(NC(=O)c1cccc([N+](=O)[O-])c1)n2CCCO | 4.73 µM (active) |  |
| CN(C)C1CCN(C(=O)c2ccc(NC(=O)Nc3nc(N4CCOCC4)nc(N4CCOCC4)n3)cc2)CC1 |  | -25.9% (inactive) |
| CCOC(CN1C(=O)[C@](CC(=O)Nc2ccc(C)cc2)(NC(=O)Nc2ccc(C)cc2)c2ccccc21)OCC | 18.8 µM (active) |  |
| O=c1cc(N2CCOCC2)oc2c(-c3cccc4c3sc3ccccc34)cccc12 | 13.3 µM (active) |  |
| COc1cccc2c1CCCC2CCCN1CCN(C2CCCCC2)CC1 (stereo not drawn) |  | 3.45% (inactive) |
| O=C(O)CCC1CCC(c2cc(F)ccc2F)(S(=O)(=O)c2ccc(Cl)cc2)CC1 (stereo not drawn) |  | -0.994% (inactive) |
| CC(C)(C)c1cc(C(=O)O)c(NC(=O)Nc2ccc3[nH]ncc3c2)s1 |  | -13.8% (inactive) |
| COc1cc2nc(-c3ccc(N4CCN(C)CC4)cc3)nc(NCCN3CCOCC3)c2cc1OC |  | -5.48% (inactive) |
| O=C1C(Cl)=C(NCCN2CCOCC2)C(=O)c2ncccc21 | 2.11 µM (active) |  |
| CN(C)Cc1ccc(-c2nc3cccc4c3n2CCNC4=O)cc1 | 23.7 µM (active) |  |
| N#Cc1ccc(NC(=O)Nc2ccccc2Br)c2n[nH]nc12 |  | -3.38% (inactive) |
